Measured values from PubChem BioAssay AID1347075 (National Center for Advancing Translational Sciences (NCATS), 2019).
Hit rate of the full screen: of about 400,000 compounds, about 5,500 (1.4%) were called active. Not shown: some 9% with an inconclusive outcome. The sample as a whole holds a higher share of actives than the screen did. A number with no mark means an inactive call. The call rests on the fitted dose curve; in most records, active means well fitted cell-killing curve with a large enough effect; inconclusive means small, poorly fitted or top-dose-only effect, or effect the other way; inactive means flat fitted curve, though single readings scatter.

Assay: qHTS assay for MDR1-selective chemotherapeutics: Primary screen using the parental adenocarcinoma cell KB-3-1; further: nearly all actives have a fitted effect of over 60% in size
Conditions: KB-3-1 viability, CellTiter-Glo ATP luminescence, 72 h; series mostly up to 46.1 µM; activity change, negative = cytotoxic: at the top concentration
Method in brief: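 Luminescent ATP read-out (CellTiter-Glo) measures survival of drug-naive KB-3-1 cells after 72 h compound exposure at 37 °C. Titration series was screened from lowest to highest concentration, with DMSO vehicle plates as background controls.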
On the % scale 0 is the no-effect control and ±100 the full control effect; potency means the concentration at half of the fitted maximal effect.

Row | Compound | activity change, negative = cytotoxic | Potency
1 | CCN(C(=O)c1sc2cc(OC)ccc2c1Cl)c1ccccc1 |  | 20.6 µM (active)
2 | CCOCCn1ccc2c(OCC(=O)NCc3ccc(C)cc3)cccc2c1=O | 7.56% | 
3 | Cc1ccccc1C(=O)Nc1sc2c(c1C(=O)N1CCC(C)CC1)CCCC2 | -11.4% | 
4 | CCCCNC(=O)c1cc(-c2ccc(Cl)c(Cl)c2)on1 | 13.5% | 
5 | CCOC(=O)c1ccccc1NC(=O)CCc1c(C)nc2c(c1C)c(=O)n(C)c(=O)n2C | 2.75% | 
6 | CCCOc1ccc(NC(=O)CC2C(=O)N(C)C(=S)N2Cc2ccc3c(c2)OCO3)cc1 (centres undefined) |  | 18.4 µM (active)
7 | CC(=O)c1ccc(Oc2cc(C)nc(-n3nc(C)cc3C)n2)cc1 |  | 0.651 µM (active)
8 | O=C(CSc1oc(-c2ccco2)nc1S(=O)(=O)c1ccc(Cl)cc1)c1ccccc1 | 2% | 
9 | O=C(CCS(=O)(=O)c1cc(Br)cc2c1N(C(=O)C1CC1)CC2)Nc1ccc(Br)cc1F | 6.15% | 
10 | COc1ccc(C(=O)c2oc3ccccc3c2NC(=O)COc2cccc(C)c2)cc1 | 4.39% | 
11 | CC(=O)c1c(C)oc2ccc(NS(=O)(=O)c3ccc(C(=O)O)cc3)cc12 | 19.3% | 
12 | O=C(Nc1nnc(C2CC(=O)N(c3ccc(Cl)cc3)C2)s1)c1ccco1 (centres undefined) | 13.2% | 
13 | Cc1ccc(C=O)cc1Cl | -8.55% | 
14 | Clc1ccc(CSc2nncn3c2cc2occc23)cc1 | 1.43% | 
15 | CCOC(=O)c1cc2c(ccn2C)n1CC(=O)N1CCC(C)CC1 |  | 23.1 µM (active)
16 | Cc1nn(-c2ccccc2)c(C)c1NC(=O)CCl |  | 14.6 µM (active)
17 | COc1cc2c(-c3ccc4c(c3)OCO4)c(-c3ccsc3)oc(=O)c2cc1OC | -11.2% | 
18 | COc1cc(-c2noc(C3CCCN(S(=O)(=O)c4cccc(Cl)c4)C3)n2)cc(OC)c1OC (centres undefined) | 0% | 
19 | Cn1c2ccccc2c(=O)c2c(=O)n(Cc3ccco3)c(COc3ccccc3)nc21 |  | 7.31 µM (active)
20 | CCOc1ccc(Nc2nc3c(S(=O)(=O)c4cccc(Cl)c4)nnn3c3ccsc23)cc1 | -4.65% | 
21 | COc1cc(OC)c(OC)cc1/C=C/c1nc2ccccc2c(=O)n1-c1ccc(Br)c(C)c1 | -8.72% | 
22 | CCOc1ccc(C(=O)c2cn(Cc3ccc(F)cc3)c3ccc(F)cc3c2=O)cc1 | 10.5% | 

Row | Compound | activity change, negative = cytotoxic | Potency
23 | Cc1ccc(C(=O)Nc2cc3c(cc2N2CCCC2)n(C)c(=O)c(=O)n3C)cc1 | 6.25% | 
24 | OC(CBr)CN1CCCCC1 (centres undefined) | 25.7% | 
25 | CCNC(=S)Nc1ccc2c(c1)c(=O)n(C)n2Cc1ccc(Cl)cc1 | -0.0168% | 
26 | Fc1ccc(-c2csc(-c3ccc(C4SCCS4)cc3)n2)cc1F | 2.11% | 
27 | Cc1ccccc1-c1nc2cc(NC(=O)c3cccc(OCCC(C)C)c3)ccc2o1 | 0% | 
28 | CCn1c(SCC(=O)NC2CC2)nnc1-c1ccccc1OC | -6.53% | 
29 | COc1cc(OC)c(N(C)C(=O)c2cc3c(=O)oc4ccccc4c3s2)cc1Cl | -2.75% | 
30 | COc1ccc(C(=NN)c2ccc(OC)cc2)cc1 | 2.52% | 
31 | COc1cc(OC)c(NC(=O)c2nc(-c3ccncc3)no2)cc1Cl | -2% | 
32 | Cc1cccc(C(=O)Nc2ccc(-c3nc4ccccc4s3)c(C)c2)c1 | 1.57% | 
33 | COc1ccc(C2CC(=O)Nc3c2c(=O)nc2c(C)cccn32)cc1OC (centres undefined) | -2.5% | 
34 | CCC(=C/c1sc2ccc3ccccc3c2[n+]1C)/C=C1\Sc2ccc3ccccc3c2N1C |  | 9.2 µM (active)
35 | COC(=O)c1ccccc1NC(=O)c1cnn(-c2ccc(F)cc2)c1-n1cccc1 | -3.94% | 
36 | CC1Cc2ccccc2N1S(=O)(=O)c1ccc(Cl)nc1 (centres undefined) | 4.04% | 
37 | Cc1cc2ccccc2n1CCNC(=O)c1ccc(F)cc1 | -0.098% | 
38 | COc1cc(CNC(=O)c2cc3n(n2)CCCN(Cc2cccc(F)c2)C3=O)cc(OC)c1OC | -22.8% | 
39 | COc1ccc(-c2c(C)nn3c(N4CCC(C(=O)NCCC(C)C)CC4)cc(C)nc23)cc1OC | -6.48% | 
40 | COc1ccc(CCNC(=O)COC(=O)c2cc(=O)c3ccccc3o2)cc1 | -1.64% | 
41 | Cc1ccc(Cn2c(C)c3cnn(CC(=O)NCc4ccccn4)c(=O)c3c2C)cc1 | -23.7% | 
42 | COc1cc(NC(=O)CCn2nc(C)cc2C)cc(OC)c1OC | 14.8% | 
43 | CC(C)c1ccc(Cn2c(COc3ccccc3)nc3ccccc32)cc1 | 2.83% | 
44 | CCCC1=Nc2cc(C(=O)NCCN3CCCC3)ccc2Sc2ccccc21 | -6.09% | 

Row | Compound | activity change, negative = cytotoxic | Potency
45 | COc1ccccc1NC(=O)CN1C(=O)c2ccccc2Sc2ccc(C(=O)N3CCCC3)cc21 | 9.84% | 
46 | O=C(Cc1cccs1)N1CCCC(c2nc(-c3ccc(S(=O)(=O)N4CCCC4)cc3)no2)C1 (centres undefined) | -17.4% | 
47 | O=C(Nc1ccc2nc(SCCOc3ccccc3)sc2c1)c1ccco1 | 4.12% | 
48 | CCN1CCN(c2ncnc3c2cnn3-c2ccc(C)c(C)c2)CC1 | -9.73% | 
49 | O=C(CSc1oc(-c2ccccc2)nc1S(=O)(=O)c1ccc(Br)cc1)NC1CCCCC1 | 4.96% | 
50 | CCOc1ccc(NC(=O)Cn2c(=O)n(CCCC(=O)NCc3ccc4c(c3)OCO4)c(=O)c3ccccc32)cc1 | 0.92% | 
51 | Cc1ccc(O)c(/C=N/NC(=O)COc2ccc3c(C)cc(=O)oc3c2)c1 |  | 18.4 µM (active)
52 | Cc1cc(-c2ccc(C)c(S(=O)(=O)N3c4ccccc4CC3C)c2)on1 (centres undefined) |  | 14.6 µM (active)
53 | Clc1ccc(C[n+]2cc(-c3ccccc3)n3c2CCC3)cc1 |  | 7.31 µM (active)
54 | CC[n+]1cc(C)ccc1/C=C/c1ccc(N(C)C)cc1 |  | 1.84 µM (active)
55 | CC(NC(=O)CNC(=O)Cc1cccc2ccccc12)c1ccc(S(N)(=O)=O)cc1 (centres undefined) | -31.1% | 
56 | COc1cc(C(O)c2nc(-c3cccc(C(=O)O)c3)cs2)ccc1F (centres undefined) | 0% | 
57 | COc1ccc(CNC(=O)C2=Cc3cccc(OC)c3OC2)cc1OC | 12.4% | 
58 | Cc1ccc(Cc2nc3ccccc3nc2SCC(=O)Nc2cccc(C(F)(F)F)c2)cc1 | -20.9% | 
59 | CN(C)c1ccc(/C=C2\C=Cc3ccccc32)cc1Br | 11% | 
60 | COc1cc2ccccc2cc1C(=O)Nc1cccc(-c2nc3ccccc3o2)c1 | -28.8% | 
61 | Cc1c2cnn(-c3ccccc3)c(=O)c2c(C)n1C(C)C(=O)Nc1ccc(Br)cc1F (centres undefined) | 5.69% | 
62 | COc1cccc(CNC(=O)C(=O)NCC(c2cccs2)S(=O)(=O)c2ccccc2)c1 (centres undefined) | -21% | 
63 | Cc1cc(NC(=O)CSc2nc3c(cc2C#N)CCCCC3)no1 |  | 5.8 µM (active)
64 | CCC(C)[C@H]1COCCS(=O)(=O)N1Cc1ccc(C)cc1 (some centres undefined) | 15.7% | 
